Only some compounds are listed: those with a hit (about 4.7% of all), similar ones and a draw of the others.
Calb FLC – C. albicans growth modulation with fluconazole; C. albicans CaCi-2 (fluconazole-resistant clinical isolate) + fluconazole, Alamar Blue growth, 48 h; growth inhibition, % (test concentration not listed); 300,000 tested, 0.57% active;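 active = growth inhibition above about 58% in most replicates, limit read from the data, passing the limit was not always enough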;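 note: all wells also contain fluconazole at 8 µg/ml as a sub-toxic cotreatment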
tim23-1 inh – inhibits growth of tim23-1 mutant yeast; S. cerevisiae tim23-1 growth, BacTiter-Glo luminescence, 24 h; inhibition, % at 20 µM; 330,000 tested, 1.3% active; AID 463212;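 active = growth inhibition of the mutant yeast at or above 50%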;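 note: temperature-sensitive mutant grown at 25 °C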
tim10-1 inh – growth inhibitors of tim10-1 mutant yeast. S. cerevisiae tim10-1 ts strain growth, BacTiter-Glo, 24 h. inhibition, % at 20 µM. 330,000 tested, 2.2% active;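 active = inhibition of at least 40%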;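 note: mutant grown at 25 °C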
SKKanGAS inh – blocks kanamycin growth of S. pyogenes SKKanGAS strain. BacTiter-Glo, 6 h. inhibition, % at 7.5 µM. 300,000 tested, 1.3% active;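 active = mean replicate score, as percent of positive control median, at least 50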;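 note: strain carries kanamycin resistance gene driven by streptokinase promoter and grows in 40 µg/ml kanamycin; loss of luminescence reflects streptokinase promoter inhibition or plain growth inhibition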
TIM10 inh – inhibits growth of TIM10 yeast strain | inhibition, % at 10 µM | S. cerevisiae TIM10 strain growth, BacTiter-Glo luminescence, 24 h | 330,000 tested, 1.4% active;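 active = inhibition of 40% or more at the single tested concentration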;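 note: wild-type TIM10 isogenic control strain grown at permissive 25 °C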
PfHsp90 set2 – inhibits growth of yeast expressing Plasmodium falciparum Hsp90; S. cerevisiae expressing PfHsp90, BacTiter-Glo ATP, 48 h; yeast lacking PDR1 and PDR3 efflux regulators; AID 504621; inhibition, % at 9.4 µM; 310,000 tested, 0.32% active;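 active = every replicate shows inhibition above about 80%, whatever the replicate mean, limit read from the data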
tim10-1 conf – tim10-1 yeast growth inhibition, confirmed; AID 463213; 7,400 tested, 56% active; inhibition, % at 20 µM; shares compounds with tim10-1 inh; S. cerevisiae tim10-1 ts strain growth, BacTiter-Glo, 24 h;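 active = inhibition of yeast growth at or above a set limit in either of two repeat tests at 20 µM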;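 note: tim10-1 mutant grown at permissive 25 °C to find synthetic lethal compounds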
Each line names hits and unclear results; the compound was inactive in the other large screens (follow-up assays come after a bar, where shown).

N/C(Cc1ccc([N+](=O)[O-])cc1)=N\OC(=O)Cc1ccccc1	tim10-1 inh 50.5 | tim10-1 conf 41.0
CC(C)c1csc(CN2CCC(n3nccc3NC(=O)Cc3ccccc3)CC2)n1	none
O=C(O)c1ccc(CSc2nc3ccc(N4C(=O)C5C6C=CC(C6)C5C4=O)cc3s2)cc1 (stereo not given)	Calb FLC inconclusive, tim10-1 inh 52 | tim10-1 conf inactive
Cc1ccc(-c2nc(C(=O)NCCCN3CCOCC3)cc3c2[nH]c2ccccc23)cc1	tim10-1 inh 40.5 (no result: PfHsp90 set2) | tim10-1 conf 32.4
Cc1ccc(NC(=O)C2CCCC2)cc1Cl	none
O=C(Nc1cc(Cl)ccc1N1CCOCC1)c1ccc(=O)[nH]c1	none (no result: Calb FLC, SKKanGAS inh)
COC(=O)C(CC(=O)c1ccc(Br)cc1)n1ccnc1 (stereo not given)	tim10-1 inh 72 (no result: PfHsp90 set2) | tim10-1 conf 44
CCCn1c(=O)c(C(=O)NC(C)c2ccccc2)c(O)c2ccccc21 (stereo not given)	none
CC(C)(C)CC(C)(C)c1ccc(OCCOCC[N+](C)(C)Cc2ccccc2)cc1	tim10-1 inh 41.7 (no result: Calb FLC, SKKanGAS inh) | tim10-1 conf inactive
O=C(Nc1cccc(C(F)(F)F)c1)N1CCC(c2nc(-c3ccc(F)cc3)no2)CC1	tim10-1 inh 41.6 (no result: PfHsp90 set2) | tim10-1 conf 38.7
CSc1ccccc1C(=O)N1CCC2(CC1)CC(=O)c1ccccc1O2	none (no result: PfHsp90 set2)
CCC1CCCCN1C(=O)CSc1nnc(-c2ccc(Cl)s2)o1 (stereo not given)	tim10-1 inh 51.5 | tim10-1 conf inactive
Clc1ccccc1-c1nn2c(-c3ccccn3)nnc2s1	tim10-1 inh 40 (no result: PfHsp90 set2) | tim10-1 conf 40
Cc1cc(NC(=O)CN2C(=O)N(C)C3(CCCCC3)C2=O)ccc1Br	none (no result: Calb FLC, SKKanGAS inh)
CC(=O)c1ccc(S(=O)(=O)N(C)CCCC(=O)NCc2ccc3c(c2)OCO3)cc1	none (no result: Calb FLC, SKKanGAS inh, PfHsp90 set2)
Cc1sc(C(C2C(=O)CC(C)(C)CC2=O)C2C(=O)CC(C)(C)CC2=O)cc1[N+](=O)[O-]	tim10-1 inh 44 | tim10-1 conf 41
Cc1ccc2c(CC(=O)O)coc2c1C	tim10-1 inh 41 | tim10-1 conf inactive
O=C(CN1CCN(S(=O)(=O)c2ccccc2)CC1)Nc1ccc([N+](=O)[O-])cc1	tim10-1 inh 47 | tim10-1 conf 32
Cc1c(NC(=O)COC(=O)C2=COCCO2)cccc1[N+](=O)[O-]	none
O=C(Nc1sc2c(c1C(=O)c1ccccc1)CCCC2)c1cccnc1	none
Cc1ccc(/C=C/C(=O)c2ccccc2O)cc1	none
CCc1ccccc1NC(=O)CCc1c(C)nn(-c2ccc(N3CCOCC3)nn2)c1C	tim10-1 inh 61.7 | tim10-1 conf inactive
O=C(NCCc1ccc(Cl)cc1)C1CCN(S(=O)(=O)c2cccs2)CC1	tim10-1 inh 50 | tim10-1 conf 40
O=C(c1cc2ccccc2o1)N1CCN(S(=O)(=O)c2ccccc2)CC1	tim10-1 inh 42.9 (no result: Calb FLC, SKKanGAS inh) | tim10-1 conf inactive
COC(=O)c1ccc(Cl)c(NC(=O)NC23CC4CC(CC(C4)C2)C3)c1	none
c1csc(-c2nnc(Cc3cccc4ccccc34)o2)c1	tim10-1 inh 45.2 (no result: PfHsp90 set2) | tim10-1 conf inactive
COc1cc(C(O)P(=O)(OC2CCCCC2)c2ccc(N(C)C)cc2)cc(OC)c1OC (stereo not given)	none (no result: PfHsp90 set2)
COc1cccc(CN(C)C(=O)CN2C(=O)NC3(CCCc4ccccc43)C2=O)c1 (stereo not given)	none (no result: Calb FLC, SKKanGAS inh, PfHsp90 set2)
COc1ccc(NC(=O)c2sc(Cl)nc2-c2ccccc2)cc1	none
Cc1ccc(C)c(S(=O)(=O)ON2C(=O)c3ccccc3C2=O)c1	tim10-1 inh 70 (no result: Calb FLC, SKKanGAS inh) | tim10-1 conf 52
Nc1c(C(=O)NCc2ccc3c(c2)OCO3)c2nc3ccccc3nc2n1CCCN1CCOCC1	tim10-1 inh 44 | tim10-1 conf inactive
Oc1c(Br)cc(/C=N/Nc2ccc(Cl)nn2)cc1Br	SKKanGAS inh inconclusive
N/C(=N\OC(=O)CCCc1ccccc1)c1ccc([N+](=O)[O-])cc1	tim10-1 inh 46 | tim10-1 conf 52
COC(=O)COc1ccc2c(c1)O/C(=C\c1cccc([N+](=O)[O-])c1)C2=O	none
O=S(=O)(c1ccccc1)[C@@]1(c2ccc(Br)cc2)C[C@@H]2ON=C(c3ccccc3)[C@@H]2C1	none
